Inconclusive results are not listed. Where a call stands in place of a potency, no number is given. Active and inactive are the calls of the source. Calls come from the whole dose curve; as a rule, active = well fitted inhibition curve with a large enough effect; inconclusive = small, poorly fitted or top-dose-only effect; inactive = flat fitted curve, though single readings scatter.

This experiment deals with Calcium and integrin-binding protein 1 (Homo sapiens) (UniProt Q99828). Briefly: Primary qHTS for Identification of Calcium Integrin Binding Protein 1 (CIB1) Competitor (AID 1508620).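 Note: GST tagged CIB1 binding a fluorescein labelled alphaIIb integrin peptide tracer; top concentration of the series differs between compounds.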 The following applies: CIB1-GST / FITC-alphaIIb peptide fluorescence polarization; series mostly up to 114 µM. The method in brief: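 Fluorescence polarization competition: CIB1-GST (1 uM final) preincubated with compound 15 min at room temperature, then FITC-labeled alphaIIb peptide (100 nM final) added for another 15 min. Polarization read at Ex 480/Em 540.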
Calcium and integrin-binding protein 1 (Homo sapiens), sequence (Q99828 whole entry, looked up): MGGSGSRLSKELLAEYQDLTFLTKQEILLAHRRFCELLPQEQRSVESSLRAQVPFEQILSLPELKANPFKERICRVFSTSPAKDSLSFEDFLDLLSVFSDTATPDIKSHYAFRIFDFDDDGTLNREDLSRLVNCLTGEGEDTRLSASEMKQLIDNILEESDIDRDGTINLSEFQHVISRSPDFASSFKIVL
A general note: In qHTS, concentration-response curves come from the screen itself.
On to `Cc1cc(C)nc(NC(=S)N2CCN(c3cccc(C#N)c3)CC2)c1`, for which the Potency result is “inactive”.
To `O=C(Cc1nnc(-c2cc3ccccc3[nH]2)o1)Nc1cc(C(F)(F)F)ccc1Cl` belongs “inactive”; to `Cc1cc(-c2ccccc2)nc2c(C(=O)Nc3ccc(Cl)c(Cl)c3)cnn12`, “inactive”.
To `COc1ccc(C2Nc3ccccc3C(=O)N2CCc2ccccc2)cc1COc1ccc(NC(C)=O)cc1` (stereo not given) belongs “inactive”; to `CC(C)(C)OC(=O)N1CCN(c2ccc(NCc3ccnc(-c4ccc(C#N)cc4)n3)cc2)CC1`, “inactive”; to `Cc1cc(C)nc(NC(=S)N2CCN(c3ccc4cnccc4c3)CC2)c1`, “inactive”.
`O=S(=O)(Nc1ccccc1F)c1ccc(O)c2ncccc12`: the Potency entry is “inactive”.
In the case of `COc1cccc(-c2csc(N3CCC(C(N)=O)CC3)n2)c1` it was “inactive”.
As for `O=S(=O)(c1ccc2c(c1)OCO2)N1CCN(S(=O)(=O)c2c(F)cccc2F)CC1`, the Potency entry was “inactive”.
In the case of `O=C1c2ccccc2C(=O)N1Cc1cccnc1` it was “inactive”; in that of `Cc1cccc(CNc2ccnc(-c3ccc(F)cc3F)n2)c1`, “inactive”; in that of `COc1cccc(N2C(=O)c3ccccc3C2=O)c1`, “inactive”.
As for `CCCN(Cc1cccs1)c1ncnc2ccc(-c3ccc4c(c3)OCO4)cc12`, the Potency result is “inactive”.
In the case of `Cc1cc(C)nc(NC(=S)N2CCN(c3ccc([N+](=O)[O-])c4cccnc34)CC2)c1` it was “inactive”; in that of `CC(C)(C)OC(=O)Cc1nnc(C(C(=O)OCc2ccccc2)c2ccccc2)s1` (stereo not given), “inactive”; in that of `O=C(CSc1ncnc2sc3c(c12)CCCCC3)NCc1ccco1`, “inactive”.
To `CCOC(=O)c1ccc(-n2c(C)cc(-c3nnc4n3CCCCC4)c2C)cc1` belongs “inactive”; to `O=c1c2ccccc2nc2sc(Nc3ccc4c(c3)CNC4)nn12`, “inactive”.
Turning to `COc1cc(Nc2nc(-c3ccncc3)nc3ccccc23)ccc1F`, the Potency entry is “inactive”.
Regarding `O=c1c2ccccc2nc2sc(Nc3cccc(Cl)c3)nn12`, the Potency entry is “inactive”.
To `O=C(COC(=O)CNC(=O)c1ccccc1Cl)Nc1ccccc1Cl` belongs “inactive”; to `CCOc1ccc(CCNC(=O)C2(c3ccccc3)CC2)cc1OCC`, “inactive”.
To `CC(C)(C)OC(=O)N1CCN(c2ccc(NCc3ccc(-c4ccccc4F)o3)cc2)CC1` belongs “inactive”; to `Cc1cc(C)nc(NC(=S)N2CC3CN(c4ccc(Cl)cc4C(F)(F)F)CC3C2)c1` (stereo not given), “inactive”.
In the case of `O=C(Cn1cc(CNCc2ccccc2)nn1)Nc1cc(C(F)(F)F)ccc1Cl`, the Potency entry was “inactive”.
With `Fc1ccc(-c2ccc(CNc3nc(-c4ccccc4C(F)(F)F)nc4ccccc34)cc2)cc1C(F)(F)F`, the Potency entry was “inactive”.
For the compound `CC(C)c1cc(C(C)C)c(S(=O)(=O)Nc2cccc3cccnc23)c(C(C)C)c1`, the Potency entry was “inactive”.
For the compound `Cc1ccnc(NC(=S)N2CCN(c3cccc(N(C)C)c3)CC2)c1`, the Potency entry is “inactive”.
Turning to `COc1ccc(C[C@H](C(=O)O)N2C(=O)c3ccc(C(=O)O)cc3C2=O)cc1`, the Potency result was “inactive”.
For the compound `O=C(OCC#CCSc1nnc(-c2cccc3ccccc23)o1)c1cnc[nH]1`, the Potency entry was “inactive”.
Consider `Clc1cccc(-c2nc(-c3ccc(-c4nn[nH]n4)cc3)no2)c1`, for which the Potency entry was “inactive”.
With `CCOc1ccc(CCNC(=O)c2cc3sccc3n2CCN2CCN(C)CC2)cc1OCC`, the Potency result is “inactive”.
On to `Cc1cc(C)nc(NC(=S)N2CCN(c3cncs3)CC2)c1`, for which the Potency result is “inactive”.
To `COc1ccc(C2Nc3ccccc3C(=O)N2Cc2ccc(C)o2)cc1COc1c(C)cccc1C` (stereo not given) belongs “inactive”; to `COc1cc(O)c(C(CC(=O)N2CCCC(c3ccccc3)C2)c2ccc3c(c2)OCO3)c(OC)c1` (stereo not given), “inactive”.
In the case of `O=C(Nc1ccc(Cl)c(S(=O)(=O)N2CCOCC2)c1)c1ccc(S(=O)(=O)N2CCOCC2)cc1` it was “inactive”; in that of `Fc1c(-c2ccc3ncnc(NCc4cccs4)c3c2)ccc2c1OCO2`, “inactive”; in that of `COc1ccc(-c2nnc3n2N=C(c2ccc(OC)c(OC)c2)CS3)cc1`, “inactive”.
Take `COc1ccc(-c2nc3ccccc3c(=O)n2Cc2ccco2)cc1COc1c(C)cccc1C`: the Potency entry is “inactive”.
Turning to `O=C1c2ccccc2NC(c2ccc(-c3ccccc3F)o2)N1O` (stereo not given), the Potency result is “inactive”.

Source of the values: PubChem BioAssay (NCATS).
